Source: ChEMBL document CHEMBL3988442, “University of Dundee, Small-Polar-MMV Screening Library” (2021)
For some of these results: Potency and affinity values are given separately.

Experiments:
Set-up in all cases: scale not given: direction of the effect not stated beside the values
[1] = target: Protein translocase subunit SecA (Escherichia coli (strain K12)) (UniProt P10408); assay: Assay to Identify E. coli SecA ATPase Inhibitors; type: functional; conditions: 30 µM
[2] = target: T1, Ubiquitin-activating enzyme e1, putative (Leishmania donovani (strain BPK282A1)) (UniProt E9BSI1); assay: Leishmania donovani Ubiquitin Activating Enzyme (LdE1); type: functional; conditions: 30 µM
T1 sequence (whole entry): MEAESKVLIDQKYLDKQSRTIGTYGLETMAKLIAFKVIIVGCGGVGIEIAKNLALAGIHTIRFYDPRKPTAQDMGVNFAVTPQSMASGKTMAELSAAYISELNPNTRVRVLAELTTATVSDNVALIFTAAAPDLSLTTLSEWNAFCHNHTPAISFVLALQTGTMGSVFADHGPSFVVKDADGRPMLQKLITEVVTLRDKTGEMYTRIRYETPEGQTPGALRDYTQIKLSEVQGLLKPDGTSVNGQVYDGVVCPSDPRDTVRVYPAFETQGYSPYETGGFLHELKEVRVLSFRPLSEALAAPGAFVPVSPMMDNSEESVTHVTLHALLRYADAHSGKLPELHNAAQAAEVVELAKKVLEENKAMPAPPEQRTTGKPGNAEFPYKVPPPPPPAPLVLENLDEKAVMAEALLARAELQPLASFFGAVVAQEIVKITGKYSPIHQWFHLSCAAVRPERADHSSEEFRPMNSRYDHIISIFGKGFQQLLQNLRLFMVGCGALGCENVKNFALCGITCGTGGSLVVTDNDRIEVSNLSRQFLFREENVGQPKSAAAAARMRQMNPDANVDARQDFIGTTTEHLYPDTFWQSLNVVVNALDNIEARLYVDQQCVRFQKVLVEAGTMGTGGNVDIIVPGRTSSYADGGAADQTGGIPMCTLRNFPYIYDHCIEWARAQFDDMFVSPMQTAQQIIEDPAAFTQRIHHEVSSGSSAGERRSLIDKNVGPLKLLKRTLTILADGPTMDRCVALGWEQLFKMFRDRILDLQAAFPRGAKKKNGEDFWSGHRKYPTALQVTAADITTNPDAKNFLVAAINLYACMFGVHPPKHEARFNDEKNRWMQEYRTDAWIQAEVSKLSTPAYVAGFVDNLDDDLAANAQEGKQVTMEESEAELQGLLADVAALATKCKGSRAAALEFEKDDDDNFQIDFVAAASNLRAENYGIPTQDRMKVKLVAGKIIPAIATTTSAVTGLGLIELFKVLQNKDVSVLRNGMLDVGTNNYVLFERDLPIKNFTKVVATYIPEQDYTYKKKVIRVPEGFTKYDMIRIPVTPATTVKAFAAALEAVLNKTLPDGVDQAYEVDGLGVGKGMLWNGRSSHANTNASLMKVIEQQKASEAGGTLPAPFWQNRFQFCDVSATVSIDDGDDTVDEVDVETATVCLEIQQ

[3] = target: AMP-activated protein kinase, AMPK (Homo sapiens) (UniProt P54646+O43741+P54619+Q9UGJ0+Q9Y478+Q13131+Q9UGI9); assay: AMP-dependent Kinase enzyme assay. An in vitro enzyme assay that detects ADP turnover that is directly proportional to AMPK activity. This uses naive AMPK that is activated during the assay with MK-8722; type: functional; conditions: 30 µM
[4] = target: Sialic acid-binding Ig-like lectin 9 (Homo sapiens) (UniProt Q9Y336); assay: Hs-Siglec9 ALPHAscreen SOP 20170721; conditions: 10 µM
Trypanosoma cruzi = assay: Trypanosoma cruzi phosphomannomutase and mannose-1-phosphate guanylyltransferase assay; type: functional; conditions: 10 µM
[5] = target: T2, Arginase-2, mitochondrial (Homo sapiens) (UniProt P78540); assay: in vitro enzyme assay to detect the production of urea directly proportional to the activity of Arginase II; type: functional; conditions: 33.3 µM; also: in the data most compounds retested in dose-response had high values
T2 sequence (whole entry): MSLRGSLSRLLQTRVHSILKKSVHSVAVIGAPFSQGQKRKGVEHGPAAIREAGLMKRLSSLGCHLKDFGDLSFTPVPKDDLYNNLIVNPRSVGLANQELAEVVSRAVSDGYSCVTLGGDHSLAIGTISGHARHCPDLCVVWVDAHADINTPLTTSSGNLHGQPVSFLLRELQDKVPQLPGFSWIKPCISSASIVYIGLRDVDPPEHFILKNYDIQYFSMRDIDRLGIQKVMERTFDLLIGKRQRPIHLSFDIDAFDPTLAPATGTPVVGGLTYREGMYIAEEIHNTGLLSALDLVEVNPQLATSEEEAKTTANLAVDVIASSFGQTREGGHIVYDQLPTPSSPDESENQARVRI

[6] = target: T3, Proteasome subunit beta (Trypanosoma cruzi) (UniProt O96673); assay: Trypanosoma cruzi proteasome chymotrypsin-like activity (TcProtChymo) assay.; also: in the data most compounds retested in dose-response had high values; type: functional; conditions: 9.37 µM
T3 sequence (whole entry): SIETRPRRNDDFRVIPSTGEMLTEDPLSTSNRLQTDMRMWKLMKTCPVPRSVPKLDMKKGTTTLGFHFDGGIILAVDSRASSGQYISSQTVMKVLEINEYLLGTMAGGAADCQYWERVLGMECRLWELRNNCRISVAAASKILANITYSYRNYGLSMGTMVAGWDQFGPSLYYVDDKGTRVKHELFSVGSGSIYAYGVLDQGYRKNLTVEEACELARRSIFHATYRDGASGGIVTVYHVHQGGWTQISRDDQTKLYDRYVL

Homo sapiens = species on record: Homo sapiens; assay: To identify inhibition of the IFN signalling (Jak-Stat) pathway via expression of an eGFP reporter gene under the control of an IFN-stimulated response element (ISRE) containing MxA promoter.; type: functional; conditions: 30 µM
[7] = target: T4, Tyrosyl-tRNA synthetase, putative (Trypanosoma cruzi (strain CL Brener)) (UniProt Q4DSP6); assay: Trypanosoma cruzi tyrosyl tRNA synthetase (TcYRS) _High Tyrosine SOP; type: functional; conditions: 30 µM; also: in the data most compounds retested in dose-response had high values
T4 sequence (whole entry): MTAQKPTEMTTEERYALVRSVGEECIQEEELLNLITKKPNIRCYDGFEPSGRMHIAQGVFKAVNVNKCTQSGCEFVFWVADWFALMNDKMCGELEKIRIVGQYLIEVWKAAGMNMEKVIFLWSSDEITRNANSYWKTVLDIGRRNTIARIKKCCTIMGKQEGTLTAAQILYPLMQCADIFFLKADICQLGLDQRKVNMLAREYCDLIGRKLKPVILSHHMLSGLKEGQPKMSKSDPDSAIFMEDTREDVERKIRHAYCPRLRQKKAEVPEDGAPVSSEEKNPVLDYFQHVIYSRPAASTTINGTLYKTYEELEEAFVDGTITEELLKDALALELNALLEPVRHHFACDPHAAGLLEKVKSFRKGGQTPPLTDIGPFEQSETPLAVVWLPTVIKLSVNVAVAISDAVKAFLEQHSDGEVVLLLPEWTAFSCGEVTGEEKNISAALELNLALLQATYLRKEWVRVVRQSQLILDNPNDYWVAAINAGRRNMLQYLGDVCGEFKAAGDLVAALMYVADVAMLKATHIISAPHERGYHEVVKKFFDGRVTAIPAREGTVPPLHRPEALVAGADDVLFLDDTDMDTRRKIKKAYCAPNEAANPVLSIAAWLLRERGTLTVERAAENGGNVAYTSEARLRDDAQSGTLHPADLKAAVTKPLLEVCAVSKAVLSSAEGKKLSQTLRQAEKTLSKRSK

[8] = target: T4, Tyrosyl-tRNA synthetase, putative (Trypanosoma cruzi (strain CL Brener)); assay: Trypanosoma cruzi tyrosyl tRNA synthetase (TcYRS) SOP; type: functional; conditions: 30 µM
[9] = target: Chromo domain-containing protein 1 (Saccharomyces cerevisiae (strain ATCC 204508 / S288c) (Baker's yeast)) (UniProt P32657); assay: ScCHD-1 Enzyme Inhibition Assay; type: functional; conditions: 30 µM; also: in the data most compounds retested in dose-response had high values
Chain of Chromo domain-containing protein 1 (Saccharomyces cerevisiae (strain ATCC 204508 / S288c) (Baker's yeast)) (P32657 whole entry, the tested form may be a part): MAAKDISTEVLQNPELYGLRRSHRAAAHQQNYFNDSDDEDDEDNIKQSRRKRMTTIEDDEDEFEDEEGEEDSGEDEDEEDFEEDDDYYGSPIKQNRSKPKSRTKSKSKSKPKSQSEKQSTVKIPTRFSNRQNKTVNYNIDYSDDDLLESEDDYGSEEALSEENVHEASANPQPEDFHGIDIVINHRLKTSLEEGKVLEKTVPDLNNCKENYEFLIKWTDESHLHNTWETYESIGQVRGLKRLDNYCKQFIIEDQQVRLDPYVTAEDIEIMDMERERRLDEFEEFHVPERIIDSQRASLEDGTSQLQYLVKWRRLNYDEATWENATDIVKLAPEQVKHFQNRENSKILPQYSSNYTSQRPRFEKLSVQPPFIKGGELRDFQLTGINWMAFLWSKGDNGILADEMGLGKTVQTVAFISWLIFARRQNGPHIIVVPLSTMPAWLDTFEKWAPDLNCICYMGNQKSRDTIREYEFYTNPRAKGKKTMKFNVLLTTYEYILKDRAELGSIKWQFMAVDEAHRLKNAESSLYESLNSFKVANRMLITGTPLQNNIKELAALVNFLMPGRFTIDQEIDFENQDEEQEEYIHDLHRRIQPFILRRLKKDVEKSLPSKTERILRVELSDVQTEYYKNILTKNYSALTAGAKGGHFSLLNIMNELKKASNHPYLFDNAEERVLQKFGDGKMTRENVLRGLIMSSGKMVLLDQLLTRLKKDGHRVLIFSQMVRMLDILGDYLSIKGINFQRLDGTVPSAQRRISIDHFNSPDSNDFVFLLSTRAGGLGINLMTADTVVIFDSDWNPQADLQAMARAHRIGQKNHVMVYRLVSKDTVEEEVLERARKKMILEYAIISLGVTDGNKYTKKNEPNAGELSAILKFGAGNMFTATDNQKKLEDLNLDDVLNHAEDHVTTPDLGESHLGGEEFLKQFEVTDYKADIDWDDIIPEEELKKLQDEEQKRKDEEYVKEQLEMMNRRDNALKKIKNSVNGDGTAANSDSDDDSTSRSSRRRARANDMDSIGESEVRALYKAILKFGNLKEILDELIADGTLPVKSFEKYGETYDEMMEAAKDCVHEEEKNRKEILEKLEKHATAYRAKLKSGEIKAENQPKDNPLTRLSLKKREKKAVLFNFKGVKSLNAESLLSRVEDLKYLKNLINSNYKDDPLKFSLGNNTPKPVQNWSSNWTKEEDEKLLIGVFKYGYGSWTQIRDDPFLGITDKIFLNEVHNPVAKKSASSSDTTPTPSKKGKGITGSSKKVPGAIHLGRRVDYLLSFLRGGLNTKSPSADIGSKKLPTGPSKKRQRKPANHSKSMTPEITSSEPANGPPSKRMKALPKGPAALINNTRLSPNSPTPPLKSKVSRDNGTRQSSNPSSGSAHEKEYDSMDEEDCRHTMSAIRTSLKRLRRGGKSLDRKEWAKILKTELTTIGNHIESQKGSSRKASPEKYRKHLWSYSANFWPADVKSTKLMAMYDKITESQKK

Chain of Sialic acid-binding Ig-like lectin 9 (Homo sapiens) (Q9Y336 whole entry): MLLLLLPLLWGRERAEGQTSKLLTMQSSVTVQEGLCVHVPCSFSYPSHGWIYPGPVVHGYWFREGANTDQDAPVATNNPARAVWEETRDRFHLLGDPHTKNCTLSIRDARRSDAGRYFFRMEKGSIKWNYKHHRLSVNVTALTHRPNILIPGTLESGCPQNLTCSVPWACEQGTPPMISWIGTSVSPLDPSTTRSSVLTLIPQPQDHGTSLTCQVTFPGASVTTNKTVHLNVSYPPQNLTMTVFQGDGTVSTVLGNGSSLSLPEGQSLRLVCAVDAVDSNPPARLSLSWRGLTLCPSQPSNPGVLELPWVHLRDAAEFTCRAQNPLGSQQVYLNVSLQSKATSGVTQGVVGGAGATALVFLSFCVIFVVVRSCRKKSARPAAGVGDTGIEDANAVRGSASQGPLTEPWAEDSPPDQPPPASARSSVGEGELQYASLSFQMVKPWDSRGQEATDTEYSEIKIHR
Chain of Protein translocase subunit SecA (Escherichia coli (strain K12)) (P10408 whole entry): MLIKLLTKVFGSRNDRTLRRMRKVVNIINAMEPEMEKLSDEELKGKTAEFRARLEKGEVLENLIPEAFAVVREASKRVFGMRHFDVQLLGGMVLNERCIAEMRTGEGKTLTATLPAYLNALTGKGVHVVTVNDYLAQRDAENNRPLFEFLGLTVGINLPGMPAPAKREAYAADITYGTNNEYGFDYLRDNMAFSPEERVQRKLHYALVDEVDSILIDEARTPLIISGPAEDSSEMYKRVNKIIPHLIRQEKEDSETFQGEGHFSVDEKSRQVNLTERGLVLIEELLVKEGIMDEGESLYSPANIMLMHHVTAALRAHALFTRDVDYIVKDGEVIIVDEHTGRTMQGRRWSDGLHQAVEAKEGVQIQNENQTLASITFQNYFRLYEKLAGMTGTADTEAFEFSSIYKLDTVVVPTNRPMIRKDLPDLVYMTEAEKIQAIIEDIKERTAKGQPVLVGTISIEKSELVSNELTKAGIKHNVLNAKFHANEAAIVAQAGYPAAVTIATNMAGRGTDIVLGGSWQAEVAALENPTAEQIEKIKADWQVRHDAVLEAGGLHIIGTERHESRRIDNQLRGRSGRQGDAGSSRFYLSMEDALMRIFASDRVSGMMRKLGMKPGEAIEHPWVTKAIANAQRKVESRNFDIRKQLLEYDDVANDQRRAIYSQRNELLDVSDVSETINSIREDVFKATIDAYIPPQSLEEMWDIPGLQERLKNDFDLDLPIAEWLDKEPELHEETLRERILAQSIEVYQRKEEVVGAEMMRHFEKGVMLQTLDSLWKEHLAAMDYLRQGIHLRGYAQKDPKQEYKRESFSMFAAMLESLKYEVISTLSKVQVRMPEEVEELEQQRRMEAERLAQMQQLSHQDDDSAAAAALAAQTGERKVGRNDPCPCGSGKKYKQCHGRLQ

SMILES	Percent Effect [1]	Percent Effect [2]	Percent Effect [3]	Percent Effect [4]	Percent Effect (Trypanosoma cruzi)	Percent Effect [5]	Percent Effect [6]	Percent Effect (Homo sapiens)	Percent Effect [7]	Percent Effect [8]	Percent Effect [9]
OCCOCCN1CCCC1c1nc2cc(F)ccc2[nH]1 (configuration not stated)	7.36%	21.9%	-1.73%	-1.07%	-13.1%	-2.4%	14.3%	9.67%	11.5%	18.5%	-1.92%
Cc1nccn1-c1nccnc1C1CCN(Cc2ccc(F)cc2)CC1	-2.09%	21.3%	4.62%	-5.84%	5.91%	-2.56%	15.2%	7.46%	4.25%	16.7%	-4.22%
Cc1[nH]ncc1C(=O)N1CCCC(c2cc(C(F)(F)F)[nH]n2)C1 (configuration not stated)	-6.98%	8.11%	-26.4%	5.54%	-6.59%	-3.51%	2.69%	14.8%	2.97%	6.1%	3.81%
COc1c(C2CCCN2Cc2cc(C)no2)c(C)nn1C (configuration not stated)	-1.92%	8.11%	-4.61%	-2.24%	-5.11%	3.88%	11.3%	15.9%	4.95%	11%	-0.457%
CC(C)CCN1CC2(CCCN(C(=O)c3cscn3)C2)CCC1=O (configuration not stated)	-3.18%	7.79%	1.5%	11.5%	4.82%	-66.2%	8.98%	-4.77%	5.38%	13.6%	-0.298%
COc1ccc(NC(=O)CNc2cccc3c2CCCC3)c(OC)c1	-6.64%	-2.7%	-0.0771%	0.268%	-5.57%	-3.23%	6.95%	-3.03%	-6.45%	-11.1%	-3.27%
Cc1cc(F)cc(S(=O)(=O)NCCCN2CCC(O)CC2)c1	1.42%	15.6%	0.172%	0.431%	-0.688%	5.52%	14.6%	10.8%	7.53%	23.5%	1.36%
CCS(=O)(=O)N1CC[C@]2(C[C@@H](OCC3CC3)CO2)C1	-5.7%	5.41%	-4.19%	27.4%	6.94%	-1.74%	13.3%	1.36%	8.6%	13.6%	-6.86%
O=C(CCOCc1ccccc1)N1CCCC1c1noc(C2CC2)n1 (configuration not stated)	-0.0528%	21.6%	-9.42%	3.05%	1.23%	-10.4%	5.22%	4.41%	-23.1%	25.9%	-10%
O=S(=O)(C1CC1)N1CCC2(COCc3cnc(N4CCOCC4)nc32)C1 (configuration not stated)	1.84%	14.7%	1.88%	-4.21%	-2.55%	-6.16%	9.61%	13.3%	1.06%	5.13%	-7.85%
COCCN1C(=O)C[C@H]2[C@H]1CCN2Cc1ccc(OC)cc1	-2.83%	5.33%	11%	-2.04%	-9.45%	7.69%	13.5%	17.5%	3.19%	6.41%	-5.69%
Nc1ncc2c(n1)CN(C1CCCC1)C2=O	-4.34%	10.4%	-3.73%	9.11%	4.82%	-168%	19.5%	-17.3%	10.8%	21%	121%
COCc1cnc2n1CCN(Cc1cccnc1)C2C (configuration not stated)	-1.07%	8%	0.686%	6.43%	3.28%	-50.4%	-0.171%	-15.6%	2.08%	5%	-2.32%
Cc1nc(CN2CCOC(Cn3cncn3)C2)nc2ccccc12 (configuration not stated)	-1.64%	-2.6%	3.13%	0.385%	3.04%	-1.05%	9.62%	-20.1%	5.71%	0%	-15.8%
Cc1cc(CN2CCN(CC(O)c3ccccc3)CC2)no1 (configuration not stated)	-5.4%	10.1%	-4.74%	1.14%	7.65%	2.28%	-0.0819%	-14.5%	6.4%	13.9%	-1.57%
Cc1nc(CNC(=O)NCC(O)c2cccc(Cl)c2)cs1 (configuration not stated)	-1.26%	2.7%	-4.33%	3.81%	-8.69%	-4.29%	23.4%	6.47%	0.529%	4.88%	-3.89%
CCc1ccc(C(=O)N2CCN(CCS(C)(=O)=O)CC2)o1	-3.79%	-5.26%	3.96%	8.99%	-0.752%	0.383%	4.18%	10.7%	5.39%	7.32%	0.21%
